Experimental data from PubChem BioAssay (Tox21).
Inconclusive results are not listed. Calls of active or inactive are those of the source. Unless noted, the call rests on the fitted dose curve; in most records, active means well fitted curve in the direction sought with a large enough effect in the repeat runs; inconclusive means weak or mixed curves; inactive means no such curve, though single readings can be large; an effect the other way counts as inactive or inconclusive.

Experiments:
[1] = qHTS assay to identify small molecule agonists of the vitamin D receptor (VDR) signaling pathway - cell viability counter screen (AID 743224); further: nearly all actives have a fitted effect of over 50% in size
In short: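 Cells: VDR-bla, 2,000/well, settled 4 h. Treatment: compounds in DMSO, 16 h, 37C/5% CO2. Readout: CellTiter-Glo luminescence after 30 min RT.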

[2] = qHTS assay to identify small molecule antagonists of the vitamin D receptor (VDR) signaling pathway - cell viability counter screen (AID 743225); further: nearly all actives have a fitted effect of over 50% in size
In short: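 Cytotoxicity toward the VDR-bla HEK 293T line was scored by ATP-based CellTiter-Glo luminescence, read in the wells already used for the beta-lactamase readout after 16 h compound treatment under 3 nM 1-alpha,25-dihydroxyvitamin D3 stimulation.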

[3] = qHTS assay to identify small molecule agonists of the NFkB signaling pathway (AID 1159509; active means well fitted curve in the direction sought with a large enough effect in the signal ratio in the repeat runs, not every such curve was filed as active; the % refers to the signal ratio)
In short: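 Readout: FRET fluorescence, 405 nm excitation, 460/530 nm emission; beta-lactamase expression disrupts FRET. Cells: ME-180 stably carrying NF-kB-driven bla reporter. Compound exposure 5 hr, 37 C, 5% CO2.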

[4] = qHTS assay to identify small molecule agonists of the NFkB signaling pathway - cell viability counter screen (AID 1159515; calls by dose curve; further: nearly all actives have a fitted effect of over 55% in size)
In short: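 Cells are seeded (2,000 NFkB-bla ME-180 per well), rested overnight, and dosed with DMSO-dissolved compounds for 5 hr at 37 C. Viability is then read by CellTiter-Glo luminescence after 30 min at room temperature.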

[5] = qHTS assay to identify small molecule agonists of the endoplasmic reticulum stress response signaling pathway (AID 1159516; active means well fitted activation curve with a large enough effect in the signal ratio in the repeat runs, not every such curve was filed as active; the % refers to the signal ratio)
In short: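 Cells are seeded at 1,500 per well and incubated overnight. Compounds in DMSO are added for 5 hr at 37 C, then beta-lactamase FRET substrate for 2 hr at room temperature, and fluorescence at 460 and 530 nm is measured.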

[6] = qHTS assay to identify small molecule agonists of the endoplasmic reticulum stress response signaling pathway - cell viability counter screen (AID 1159517; calls by dose curve;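 further: HeLa cells carrying an ER stress response element beta-lactamase reporter; nearly all actives have a fitted effect of over 50% in size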)
In short: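 Cytotoxicity of test compounds toward ESRE-bla HeLa cells was assessed after 5 hr exposure. The luminescent CellTiter-Glo signal was measured 30 min after reagent addition.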

[7] = qHTS assay to identify small molecule antagonists of the retinoid-related orphan receptor gamma (ROR-gamma) signaling pathway - cell viability counter screen (AID 1159520); further: nearly all actives have a fitted effect of over 50% in size
In short: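 Tet-on ROR gamma CHO cells (1,000/well) were plated 4 hr, given compounds in DMSO for 2 hr at 37 C, then induced with 1 uM final doxycycline for 16 hr. Viability was read as ATP by CellTiter-Glo luminescence after 30 min.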

[8] = molecular target: Nuclear receptor ROR-gamma (Homo sapiens) (UniProt P51449); assay: qHTS assay to identify small molecule antagonists of the retinoid-related orphan receptor gamma (ROR-gamma) signaling pathway (AID 1159521)
In short: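 Readout: ONE-Glo luciferase luminescence, 30 min at room temperature. System: Tet-on RORγ CHO, RORE-LUC. Sequence: compound 2 h, doxycycline 1 uM final, 16 h at 37 C.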

[9] = qHTS assay to identify small molecule agonists of the AP-1 signaling pathway - cell viability counter screen (AID 1159525; calls by dose curve; further: nearly all actives have a fitted effect of over 55% in size)
In short: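 Each titration point was normalised to DMSO and tetra n-octyl ammonium bromide controls. The read was Cell Titer Glo luminescence after 30 min at RT, following 5 h compound exposure of ME-180 AP-1-bla cells at 37 °C.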

[10] = qHTS assay to identify small molecule agonists of the AP-1 signaling pathway (AID 1159526; calls by dose curve)
[11] = molecular target: Retinoic acid receptor RXR-alpha (Homo sapiens) (UniProt P19793); assay: qHTS assay to identify small molecule agonists of the RXR signaling pathway (AID 1159527; calls by dose curve; further: nearly all actives have a fitted effect of over 35% in size)
Retinoic acid receptor RXR-alpha (Homo sapiens), sequence (P19793 whole entry, looked up): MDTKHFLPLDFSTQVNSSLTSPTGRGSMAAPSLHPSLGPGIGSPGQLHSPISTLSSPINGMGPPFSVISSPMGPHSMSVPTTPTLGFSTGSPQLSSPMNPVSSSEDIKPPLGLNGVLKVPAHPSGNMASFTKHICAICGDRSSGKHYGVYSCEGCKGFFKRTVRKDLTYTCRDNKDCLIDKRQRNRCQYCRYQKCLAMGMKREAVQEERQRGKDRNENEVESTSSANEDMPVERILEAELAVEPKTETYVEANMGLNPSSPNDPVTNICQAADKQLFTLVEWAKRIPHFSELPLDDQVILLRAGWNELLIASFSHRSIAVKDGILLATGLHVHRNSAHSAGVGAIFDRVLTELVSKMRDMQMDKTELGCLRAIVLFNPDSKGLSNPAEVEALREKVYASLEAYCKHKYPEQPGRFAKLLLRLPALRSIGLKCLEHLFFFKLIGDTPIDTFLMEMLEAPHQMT
In short: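 Reporter activation is measured as beta-lactamase activity via FRET substrate cleavage (emission 460/530 nm) in HEK 293T cells expressing an RXR-alpha-driven bla construct, following 16 hr compound exposure at 37 C.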

[12] = qHTS assay to identify small molecule agonists of the RXR signaling pathway - cell viability counter screen (AID 1159529); further: nearly all actives have a fitted effect of over 50% in size
In short: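 Tox21 10K compounds were tested for cytotoxicity against GeneBLAzer RXR-alpha HEK 293T cells grown in 2% charcoal-stripped FBS. Exposure lasted 16 hr at 37 C, 5% CO2; viability read by CellTiter-Glo luminescence.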

[13] = qHTS assay to identify small molecule antagonists of the retinoid acid receptor (RAR) signaling pathway - cell viability counter screen (AID 1159551); further: nearly all actives have a fitted effect of over 35% in size
In short: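 Cells (C3RL4) are plated, incubated overnight, dosed with compound in DMSO, then given retinol at 1 uM final. After 6 h at 37 C, CellTiter-Glo is added and luminescence read following 30 min at room temperature.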

[14] = qHTS assay to identify small molecule antagonists of the retinoic acid receptor (RAR) signaling pathway (AID 1159552; further: nearly all actives have a fitted effect of over 50% in size)
In short: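 Overnight-plated C3RL4 reporter cells get compound, then retinol to 1 uM final; plates sit 6 hr at 37 C, 5% CO2. A luciferase reagent is added and light output recorded after 30 min at room temperature.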

[15] = qHTS assay to identify small molecule agonists of the retinoic acid receptor (RAR) signaling pathway (AID 1159553); settings: C3RL4 RARE luciferase reporter, agonist, 6 h; activation: at 73.3 µM (top of the series)
In short: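 Seed C3RL4 reporter cells at 1,000 per well and incubate overnight at 37 C. Add compounds in DMSO, incubate 6 hr. Add luciferase reagent, wait 30 min at room temperature, read luminescence.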

[16] = qHTS assay to identify small molecule antagonists of the estrogen related receptor (ERR) signaling pathway from Tox21 library - cell viability counter screen (AID 1224834); further: nearly all actives have a fitted effect of over 30% in size
In short: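 ERR cells, 2,000/well; 6 h settle at 37 C/5% CO2; pin-tool compound transfer in DMSO; 17.5 h at 37 C; CellTiter-Fluor, 30 min; fluorescence intensity.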

[17] = molecular target: Luciferin 4-monooxygenase (Photinus pyralis) (UniProt P08659); assay: qHTS assay to identify small molecule inhibitors of firefly luciferase (AID 1224835); further: nearly all actives have a fitted effect of over 25% in size
Luciferin 4-monooxygenase (Photinus pyralis), sequence (P08659 whole entry, looked up): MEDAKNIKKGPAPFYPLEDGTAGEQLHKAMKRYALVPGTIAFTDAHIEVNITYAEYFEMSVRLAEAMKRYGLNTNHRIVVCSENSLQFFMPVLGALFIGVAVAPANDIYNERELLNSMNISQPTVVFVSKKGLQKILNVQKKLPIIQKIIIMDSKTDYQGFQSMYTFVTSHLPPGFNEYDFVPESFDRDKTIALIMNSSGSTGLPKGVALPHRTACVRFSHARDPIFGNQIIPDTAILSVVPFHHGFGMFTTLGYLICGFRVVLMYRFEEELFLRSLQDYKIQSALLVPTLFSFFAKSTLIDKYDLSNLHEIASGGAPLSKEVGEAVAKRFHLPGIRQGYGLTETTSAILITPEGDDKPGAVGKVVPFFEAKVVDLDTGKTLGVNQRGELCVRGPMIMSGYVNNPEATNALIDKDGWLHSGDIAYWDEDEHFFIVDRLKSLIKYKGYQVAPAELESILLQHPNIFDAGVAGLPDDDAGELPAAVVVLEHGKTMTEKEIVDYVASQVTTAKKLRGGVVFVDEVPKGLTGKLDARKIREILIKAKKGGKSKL
In short: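 Quantitative HTS format; KM concentrations of both substrates. Purified P. pyralis FLuc activity quantified from luminescence images.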

[18] = qHTS assay to identify small molecule agonists of the constitutive androstane receptor (CAR) signaling pathway - cell viability counter screen (AID 1224836); further: nearly all actives have a fitted effect of over 45% in size
In short: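 Fluorescence from CellTiter-Fluor indicates live cells after 23 h exposure. The human hepatoma line expresses hCAR and a CYP2B6-2.2kb reporter. Incubation medium contains 0.75 uM PK11195 (final).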

[19] = qHTS assay to identify small molecule antagonists of the constitutive androstane receptor (CAR) signaling pathway - cell viability counter screen (AID 1224837); further: nearly all actives have a fitted effect of over 45% in size
In short: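 Viability was measured with CellTiter-Fluor in a HepG2 line carrying stably transfected hCAR and a CYP2B6-2.2kb construct. Cells were exposed for 23 hr at 37 C to 15 compound concentrations with 50 nM CITCO as agonist.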

[20] = molecular target: Nuclear receptor subfamily 1 group I member 3 (Homo sapiens) (UniProt Q14994); assay: qHTS assay to identify small molecule antagonists of the constitutive androstane receptor (CAR) signaling pathway (AID 1224838);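 further: HepG2 cells stably expressing hCAR with CYP2B6 luciferase reporter stimulated by CITCO; nearly all actives have a fitted effect of over 40% in size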
Nuclear receptor subfamily 1 group I member 3 (Homo sapiens), sequence (Q14994 whole entry, looked up): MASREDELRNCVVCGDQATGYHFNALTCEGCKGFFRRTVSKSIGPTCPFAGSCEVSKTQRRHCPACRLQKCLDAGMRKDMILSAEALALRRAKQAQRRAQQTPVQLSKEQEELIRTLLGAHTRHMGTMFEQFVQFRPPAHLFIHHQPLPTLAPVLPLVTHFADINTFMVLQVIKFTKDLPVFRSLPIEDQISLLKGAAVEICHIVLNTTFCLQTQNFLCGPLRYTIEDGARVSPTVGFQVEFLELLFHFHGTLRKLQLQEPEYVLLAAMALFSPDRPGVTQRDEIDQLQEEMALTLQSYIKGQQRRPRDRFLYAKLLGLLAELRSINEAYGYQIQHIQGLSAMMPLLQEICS
In short: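 Antagonist mode used CITCO at a final 50 nM to activate CAR in human hepatoma HepG2 cells carrying stable hCAR and a 2.2 kb CYP2B6 promoter-luciferase construct. Compounds were tested at 15 concentrations over 24 h, with luminescence as the end point.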

Measured: Potency

C1=CCC(c2ccccc2)CC1 (centres undefined)
not listed: [20]
inactive: all other assays above

C[CH2][Ge]([Cl])([CH2]C)[CH2]C
not listed: [20]
inactive: all other assays above

CC(=O)/C=C/c1ccco1
not listed: [20]
inactive: all other assays above

CCC1COC(=O)O1 (centres undefined)
not listed: [20]
inactive: all other assays above

CCN(CCO)c1cccc(C)c1
inactive: all assays above

O=C(O)C(=O)Nc1cccc(-c2nn[nH]n2)c1
not listed: [20]
inactive: all other assays above

CC(CC(=O)O)CC(C)(C)C (centres undefined)
inactive: all assays above

CCOC(=O)CCc1ccccc1
not listed: [20]
inactive: all other assays above

C[C@@H]1C[C@H]2[C@@H]3C[C@H](F)C4=CC(=O)C=C[C@]4(C)[C@@]3(F)[C@@H](O)C[C@]2(C)[C@@]1(O)C(=O)CO
not listed: [17]
inactive: all other assays above

CO/N=C(/C(=O)N[C@@H]1C(=O)N2C(C(=O)O)=C(Cn3nnc(C)n3)CS[C@H]12)c1csc(N)n1
not listed: [20]
inactive: all other assays above

COc1cccc2sc(N)nc12
inactive: all assays above

OCCCCCCCl
not listed: [20]
inactive: all other assays above

OC[C@@H](O)[C@H](O)[C@@H](O)[C@@H](O)CO
not listed: [19] | [20]
inactive: all other assays above

C=CCOc1c(Br)cc(Br)cc1Br
inactive: all assays above
